Columns and labels:
[1] = tested on: Botulinum neurotoxin type F light chain protease (Clostridium botulinum); test: Clostridium botulinum type F light chain protease inhibitors, microsphere substrate cleavage, validation (AID 588459); conditions: multiplex microsphere protease substrate cleavage assay, flow cytometry; at 10 µM; active compounds read high
[2] = target: Botulinum neurotoxin type A (Clostridium botulinum) (UniProt P0DPI0); test: BoNT/A light chain protease inhibitors, biochemical, multiplex microsphere flow cytometry, validation set (AID 588460); conditions: at 10 µM, active compounds read high
Chain of Botulinum neurotoxin type A (Clostridium botulinum) (P0DPI0 whole entry, looked up): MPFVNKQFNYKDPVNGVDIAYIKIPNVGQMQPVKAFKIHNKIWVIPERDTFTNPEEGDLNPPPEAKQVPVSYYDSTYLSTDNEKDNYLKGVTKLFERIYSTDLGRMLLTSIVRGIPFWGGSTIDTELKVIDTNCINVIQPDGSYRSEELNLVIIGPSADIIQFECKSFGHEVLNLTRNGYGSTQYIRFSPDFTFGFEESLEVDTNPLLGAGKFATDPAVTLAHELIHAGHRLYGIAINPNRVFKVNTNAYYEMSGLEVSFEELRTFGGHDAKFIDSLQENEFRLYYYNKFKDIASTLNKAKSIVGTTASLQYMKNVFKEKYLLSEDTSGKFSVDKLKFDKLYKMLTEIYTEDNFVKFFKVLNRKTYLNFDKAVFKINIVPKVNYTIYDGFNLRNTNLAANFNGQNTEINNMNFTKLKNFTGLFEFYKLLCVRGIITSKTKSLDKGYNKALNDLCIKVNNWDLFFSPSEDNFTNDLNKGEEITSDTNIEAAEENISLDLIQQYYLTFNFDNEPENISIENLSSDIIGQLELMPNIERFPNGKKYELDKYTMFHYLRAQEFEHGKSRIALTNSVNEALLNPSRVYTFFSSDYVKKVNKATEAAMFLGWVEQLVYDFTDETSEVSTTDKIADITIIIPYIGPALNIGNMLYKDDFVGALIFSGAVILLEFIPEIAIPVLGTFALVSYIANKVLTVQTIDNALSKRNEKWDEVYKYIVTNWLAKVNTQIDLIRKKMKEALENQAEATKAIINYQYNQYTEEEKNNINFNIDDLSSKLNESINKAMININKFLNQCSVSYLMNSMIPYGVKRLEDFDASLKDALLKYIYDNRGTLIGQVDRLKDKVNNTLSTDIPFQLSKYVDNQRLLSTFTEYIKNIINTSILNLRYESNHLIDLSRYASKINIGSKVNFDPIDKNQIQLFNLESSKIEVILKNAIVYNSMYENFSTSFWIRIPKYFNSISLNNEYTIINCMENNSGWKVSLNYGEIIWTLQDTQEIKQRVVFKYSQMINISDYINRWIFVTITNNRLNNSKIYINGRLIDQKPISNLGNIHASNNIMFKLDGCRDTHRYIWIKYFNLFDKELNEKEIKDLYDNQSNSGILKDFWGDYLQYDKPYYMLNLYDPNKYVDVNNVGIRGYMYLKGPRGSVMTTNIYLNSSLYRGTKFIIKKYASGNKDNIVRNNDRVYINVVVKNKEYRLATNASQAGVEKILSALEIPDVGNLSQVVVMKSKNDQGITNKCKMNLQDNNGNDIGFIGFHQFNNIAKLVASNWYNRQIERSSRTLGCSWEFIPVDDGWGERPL

[3] = target: Lethal factor (Bacillus anthracis) (UniProt P15917); test: Bacillus anthracis lethal factor inhibition, microsphere flow cytometry protease assay, validation at 10 µM (AID 588461); conditions: multiplex microsphere protease cleavage assay, active compounds read high
Chain of Lethal factor (Bacillus anthracis) (P15917 whole entry, looked up): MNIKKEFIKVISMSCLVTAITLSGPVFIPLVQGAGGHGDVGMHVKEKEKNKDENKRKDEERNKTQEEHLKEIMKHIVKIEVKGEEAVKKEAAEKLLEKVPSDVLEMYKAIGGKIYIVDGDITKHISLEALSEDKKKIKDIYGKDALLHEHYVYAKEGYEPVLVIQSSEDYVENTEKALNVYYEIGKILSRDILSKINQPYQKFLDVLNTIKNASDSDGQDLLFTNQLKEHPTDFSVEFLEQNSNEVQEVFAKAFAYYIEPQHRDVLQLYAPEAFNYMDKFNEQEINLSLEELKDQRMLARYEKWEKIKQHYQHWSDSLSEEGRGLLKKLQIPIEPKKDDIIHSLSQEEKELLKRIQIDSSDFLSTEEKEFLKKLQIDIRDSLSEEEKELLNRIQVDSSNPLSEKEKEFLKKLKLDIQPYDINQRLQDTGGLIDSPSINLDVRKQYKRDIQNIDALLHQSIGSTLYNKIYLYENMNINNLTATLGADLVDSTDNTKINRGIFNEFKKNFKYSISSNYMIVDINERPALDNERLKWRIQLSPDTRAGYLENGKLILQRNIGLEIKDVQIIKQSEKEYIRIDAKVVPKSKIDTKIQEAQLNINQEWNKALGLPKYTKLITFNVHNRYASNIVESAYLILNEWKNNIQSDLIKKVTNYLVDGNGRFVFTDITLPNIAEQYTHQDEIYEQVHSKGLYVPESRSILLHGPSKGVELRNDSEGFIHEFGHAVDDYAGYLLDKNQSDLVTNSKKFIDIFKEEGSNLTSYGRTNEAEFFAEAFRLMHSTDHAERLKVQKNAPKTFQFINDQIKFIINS

Measured: inhibition

COc1ccc(CCn2c(C)cc3c(c2=O)C(c2ccncc2)C(C#N)=C(N)O3)cc1OC (stereo not given)
inactive: [1] -1.2% | [2] -0.6% | [3] -6.7%

Cc1ncc([N+](=O)[O-])n1CC(C)O (stereo not given)
inactive: [1] -0.2% | [2] 1.1% | [3] 0.3%

COC(=O)CN1CC(=O)N(c2ccccc2)C1=S
inactive: [1] -0.8% | [2] 0% | [3] -1%

COc1cc(NC(=S)NC(=O)c2cccs2)ccc1NC(=O)C(C)C
inactive: [1] -2.2% | [2] 0.1% | [3] -4%

Cc1ccc2c(c1)C(CCN)C(=O)N2Cc1ccccc1 (stereo not given)
inactive: [1] -1% | [2] 0.7% | [3] 6.7%

COc1cc(C(=O)NCCCCCC(=O)O)cc(OC)c1OC
inactive: [1] 1.3% | [2] -0.4% | [3] -13.3%

O=C1C=CC(=O)C(C2=C3C(=O)N(CCc4ccccc4)CC(=O)N3CCC2)=C1
inactive: [1] 1.8% | [2] -0.3% | [3] -4.9%

NS(=O)(=O)c1ccc(CCNC(=O)C2CCCN2C(=O)OCc2ccccc2)cc1 (stereo not given)
inactive: [1] 3.9% | [2] -0.7% | [3] 1.2%

c1ccc2c(CC3=NCCN3)cccc2c1
inactive: [1] -3.3% | [2] -2.2% | [3] -9.2%

Cc1ccc(-c2nn(-c3cccc(F)c3)cc2CN2CCN(c3ccccn3)CC2)o1
inactive: [1] -0.1% | [2] -0.9% | [3] -6.4%

CC(=Nc1ccccc1)C1=C(O)CCCC1=O
inactive: [1] -3.4% | [2] -0.9% | [3] -5.7%

CC12COC3(C(=O)Nc4ccc(F)cc4)CC1CCC32C (stereo not given)
inactive: [1] 3.3% | [2] 1% | [3] -1.8%

CCc1c(C(C)=O)oc2ccc3c(C)cc(=O)oc3c12
inactive: [1] -1.2% | [2] -2.4% | [3] -2.4%

COc1cc(NC(=S)NN2CCN(C)CC2)cc(OC)c1OC
inactive: [1] 5.5% | [2] -0.6% | [3] -5.6%

CC(NC(=O)c1cccnc1)C(=O)O (stereo not given)
inactive: [1] -0.3% | [2] -0.4% | [3] -4.7%

CC(C)OC(=O)C1C2C=CC3(CN(CC4CCCO4)C(=O)C13)O2 (stereo not given)
inactive: [1] 0.2% | [2] 0.8% | [3] -2.9%

COc1ccc(OC(C)C(=O)Nc2ccccc2F)cc1 (stereo not given)
inactive: [1] 0.8% | [2] -0.2% | [3] 1.9%

COC(=O)c1cc(-c2ccc(OC)c(OC)c2)on1
inactive: [1] 6.2% | [2] 1.7% | [3] 0.1%

COc1ccc2[nH]c3c(=O)n(/N=C/[C@H]4C(C)C=C(C)CC4C)c(=O)[nH]c3c2c1 (stereo not given in full)
inactive: [1] -1.7% | [2] -0.6% | [3] 7.1%

COc1ccc(OC)c(C(=O)c2coc3ccc(O)cc23)c1
inactive: [1] -0.5% | [2] -1.6% | [3] 7%

CC(C)CN1CCN(Cc2cccn2-c2ccccn2)CC1CCO (stereo not given)
inactive: [1] -0.4% | [2] -0.5% | [3] 3.6%

CC(C)[N+]1(C)[C@@H]2CC[C@H]1CC(OC(=O)C(CO)c1ccccc1)C2 (stereo not given in full)
inactive: [1] -2.9% | [2] 1% | [3] -3%

O=C(NCc1ccc2c(c1)OCO2)c1ccc2c(c1)OCCO2
inactive: [1] 2% | [2] 0.7% | [3] -0.5%

O=c1c2ccccc2nnn1Cc1cccc2ccccc12
inactive: [1] 0.5% | [2] 0.7% | [3] -9.5%

Cc1cc(/C=N/O)c(C)n1-c1ccc(Br)cc1
inactive: [1] 1.9% | [2] 1.1% | [3] 0.9%

COC(=O)C1=C(C)NC(C)=C(C(=O)OC)C1c1ccccc1[N+](=O)[O-]
inactive: [1] 5.8% | [2] 2.2% | [3] 2%

COC(=O)c1ccc2c(c1)C(=O)/C(=C/c1ccc(O)cc1)O2
inactive: [1] -0.8% | [2] 0.7% | [3] -8.5%

Cc1ccc2c(c1)c1c(n2C)C(=O)CCC1
inactive: [1] -1.5% | [2] -1% | [3] 3.3%

O=c1[nH]c(Cc2ccccc2)nc2c1oc1ccccc12
inactive: [1] 4.2% | [2] 0.2% | [3] 8.7%

CC(=O)O[C@H]1C[C@@]2(C)[C@@H](C[C@@H](O)[C@H]3[C@@]4(C)CC[C@@H](O)[C@@H](C)C4CC[C@@]32C)/C1=C(\CCC=C(C)C)C(=O)O (stereo not given in full)
inactive: [1] -2.5% | [2] -0.2% | [3] 1.4%

Source: PubChem BioAssay
